An excerpt weighted towards active compounds, which were near 3.8% of everything screened.
MPTP inh: permeability transition pore inhibition; actives 1.4% (n = 360,000); inhibition, % at 10 µM; AID 602449; isolated mouse mitochondria, Ca2+ swelling absorbance, 30 min;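 active = inhibition of 50% or more, scaled per plate between neutral and stimulator controls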;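 also: 0% = DMSO wells given calcium and 100% = 1 mM EGTA wells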
H9c2 protect: modulators protecting cardiomyocytes from myocardial damage; H9c2 cardiomyocytes, H2O2 injury protection, ATPLite, 2 h; protection from H2O2 cell death, % at 20 µM; actives 0.63% (n = 360,000);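 active = compounds giving at least 50% protection of heart cells from peroxide-induced death in the single-dose screen, raw or plate-pattern-corrected value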;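 also: 0% = DMSO wells with peroxide and 100% = DMSO wells without peroxide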
aDG glyco up: increases alpha dystroglycan glycosylation | Pro5-aDG cells, alpha-DG glycosylation AlphaScreen (IIH6); 0% Pro5, 100% B10-LARGE cell signal | activation, % at 10 µM | actives 0.22% (n = 360,000);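 active = activation of at least 8% versus controls, or a plate z-score of at least 8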;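 also: Pro5 are CHO cells carrying HIG-tagged alpha-DG that lacks glycosylation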
FAS TE block: inhibitors of human fatty acid synthase thioesterase domain. P49327. recombinant FAS-TE, OMFH fluorogenic substrate, fluorescence endpoint. inhibition, % at 15 µM. actives 0.67% (n = 360,000);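 active = compounds whose normalised, plate-corrected inhibition of enzyme fluorescence in the single-dose primary screen is 50% or more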;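 also: 0% = DMSO with enzyme and 100% = substrate without enzyme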
CR mimetic SO: lowers age-related superoxide in aged yeast cells; S. cerevisiae aged cells, superoxide DHE fluorescence; stronger effect = lower value; superoxide response (% of plate mean), % at 10 µM; actives 0.18% (n = 330,000); AID 2690;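 active = superoxide response under a set limit, about three screen SD below normal, cut at about 65% in these data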;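 also: yeast aged for seven days with compound at 30 °C before DHE staining; 100% = average MFI of all compound-treated wells on the plate with controls excluded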
Mot1-301 SUMO: inhibitors of SUMOylation pathway: yeast Mot1-301 growth rescue; S. cerevisiae Mot1-301 growth rescue, ATP luminescence, 38.5C; percent above DMSO median, 100 means doubled; actives 1% (n = 320,000); growth rescue, % at 18.8 µM; AID 2716;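 active = every valid replicate shows activation above 250% relative to neutral control wells; inactive = the rest, any valid replicate at or below 250%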;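 also: OY570 slx delta 5 strain wells were the positive control but not used for scaling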
Yeast Mot1 SUMO: yeast SUMO pathway inhibition in dose response. growth activity, percent, % at 42 µM. shares compounds with Mot1-301 SUMO. 2,300 tested, under 10 active. S. cerevisiae Mot1-301 galactose growth, ATP luminescence, 24 h; -100 = growth of slx-deleted rescue strain;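 active = Signal drops as the depositor expects, and the fitted half-maximal dose is no more than ten times the top valid tested dose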;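 also: more negative values mean stronger growth rescue toward the control strain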
FAS-TE inh conf: confirmation of human fatty acid synthase thioesterase inhibitors | recombinant FAS-TE, OMFH fluorogenic substrate, fluorescence | AID 624325 | actives 45% (n = 2,300) | shares compounds with FAS TE block | inhibition, % at 15 µM;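 active = compounds inhibiting the enzyme by at least 50% at 15 µM in any one of the replicates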;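 also: 0% = enzyme with DMSO only and 100% = wells lacking enzyme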
Rh123 counter: membrane potential counter-screen of mitochondrial pore inhibitors | shares compounds with MPTP inh | isolated mitochondria, Rhodamine 123 fluorescence | inhibition, % at 10 µM | actives 78% (n = 5,000) | AID 624504; in the data active = inhibition above about 22%;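 also: 0% = DMSO vehicle and 100% = positive control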
Active calls of the source: *; . = not tested or not shown; + = active, no number; [ ] = remark or other dose.

SMILES	MPTP inh	H9c2 protect	aDG glyco up	FAS TE block	CR mimetic SO	Mot1-301 SUMO	Yeast Mot1 SUMO	others
CN(C(=O)C1CCCO1)c1nnc(-c2cnccn2)s1 (stereo not given)	-0.4	7.6	-0.1	-7.0	110.5	519.2*	0.0
C=CCOc1c(Br)cc(/C=N/Nc2ccc(C(=O)O)cc2)cc1OCC	-0.1	4.5	0.1	54.4*	98.0	-12.6	.	FAS-TE inh conf=72.4*
Oc1ccc(O)c(/C(=N/Nc2ccccc2)c2ccccc2)c1	.	.	.	.	105.0	3.0	.
CCn1nccc1C(=O)Nc1ccccc1OC	-1.0	-0.1	-0.2	-5.4	95.0	747.0*	-0.1
O=C1c2cc(S(=O)(=O)N(CCO)CCO)ccc2-c2ccc(S(=O)(=O)N(CCO)CCO)cc21	1.7	2.1	-0.2	-3.6	102.7	41.0	.
CC(C)(C)NC(=O)NC(=O)COC(=O)c1cccc(NS(=O)(=O)c2ccc(F)c(F)c2)c1	0.7	-7.3	-0.3	3.7	93.5	-9.8	.
CCn1c(=O)c([N+](=O)[O-])c(N2CCN(Cc3ccc4c(c3)OCO4)CC2)c2ccccc21	5.9	7.5	0.0	87.8*	91.3	-9.7	.	FAS-TE inh conf=80.8*
C[C@H]1CN([C@@H](C)CO)C(=O)c2cccc(NC(=O)Nc3ccc(C(F)(F)F)cc3)c2O[C@@H]1CN(C)S(=O)(=O)c1ccc(Cl)cc1	0.9	-8.1	2.5	58.4*	101.5	-1.6	.	FAS-TE inh conf=-0.7
O=C(CCCC(=O)N/N=C/c1ccccc1C(=O)O)N/N=C/c1ccccc1C(=O)O	-0.6	1.5	0.6	-3.1	109.6	419.0*	1.0
CN1CCC(N(C)C(=O)/C(C#N)=C\c2ccc(OC(F)F)cc2)CC1	2.7	12.1	0.0	-8.6	.	.	.
O=C1c2cccnc2C(=O)N1Cc1ccc(S(=O)(=O)N2CCN(c3ccccc3)CC2)cc1	-0.3	2.5	0.4	-0.9	85.4	-8.7	.
COc1ccc(C(=O)N2CCN(S(=O)(=O)c3ccc4c(c3)OCCO4)CC2)cc1OC	-3.2	0.1	0.1	0.6	97.0	4.1	.
CC1CCN(S(=O)(=O)c2ccc3c(c2)c(=O)c(C(=O)NCc2cccs2)cn3C)CC1	1.7	0.0	-0.2	65.0*	119.8	-22.5	.	FAS-TE inh conf=17.6
O=[N+]([O-])c1c(NCCCO)cc(Sc2nc3ccccc3s2)c2nonc12	13.1	-24.0	-0.5	76.8*	104.2	782.3*	-1.8	FAS-TE inh conf=75.1*
O=C(NNc1c(Cl)cc(Cl)cc1Cl)C1CCC1	0.0	1.9	-0.1	-6.9	107.7	-4.6	.
Cc1ccc(S(=O)(=O)N(C)C[C@@H]2Oc3ccc(NC(=O)Nc4cccc5ccccc45)cc3C(=O)N([C@H](C)CO)C[C@H]2C)cc1	0.9	-0.2	-0.4	67.1*	101.2	10.3	.	FAS-TE inh conf=7.4
C[C@@]12C(=O)Nc3ccc(Br)cc3C(=O)N1[C@H]1c3ccccc3OC[C@@H]1[C@@H]2c1ccccc1	0.0	-6.0	-0.1	87.9*	65.7	+	-1.1	FAS-TE inh conf=16.6
COc1ccc([C@@H]2[C@@H]3C(=O)N(C(C)(C)C)C(=O)[C@@H]3[C@]3(Cc4ccccc4)C(=O)N(c4cccc(Cl)c4)C(=O)N23)cc1	1.0	-0.7	0.6	78.7*	99.5	-6.6	.	FAS-TE inh conf=9.4
CC(C)(C)C(=O)Nc1ccc(NC(=O)C(C)(C)C)cc1	-0.7	0.7	0.1	-11.0	85.7	12.2	.
COc1cc(C(=O)COC(=O)c2cc([N+](=O)[O-])ccc2N2CCOCC2)ccc1OC(F)F	-1.8	5.6	0.1	55.3*	111.7	662.4*	-0.8	FAS-TE inh conf=56.7*
Cc1ccc([C@@H]2C[C@H]3[C@@H](CN2S(=O)(=O)c2ccc(C)cc2)C(=O)C[C@@H](c2ccc(C)cc2)N3S(=O)(=O)c2ccc(Cl)cc2)cc1	0.3	-3.3	0.3	13.0	.	.	.
O=C(/C(=N\Nc1ccc(Br)cc1)Sc1nnnn1-c1ccccc1)c1ccccc1	90.5*	2.8	-0.3	9.9	87.9	739.3*	0.3	Rh123 counter=74.1*
O=C(CNc1ccc(Br)cc1)NC(=O)NC1CCCCC1	-0.7	-3.3	0.0	9.2	.	.	.
CCCn1c(=O)c(C(=O)Nc2ccccc2N)c(O)c2ccccc21	2.1	4.9	-0.2	4.9	.	.	.
O=C1C(F)=CC(COC(c2ccccc2)(c2ccccc2)c2ccccc2)OC1n1cc(F)c(=O)[nH]c1=O (stereo not given)	-6.8	-17.5	-0.4	70.0*	.	.	.	FAS-TE inh conf=52.0*
SMILES	MPTP inh	H9c2 protect	aDG glyco up	FAS TE block	CR mimetic SO	Mot1-301 SUMO	Yeast Mot1 SUMO	others
O=C(COC(=O)c1cc([N+](=O)[O-])ccc1N1CCOCC1)Nc1cccc(F)c1	0.3	12.9	0.2	90.1*	98.9	694.1*	-0.6	FAS-TE inh conf=93.0*
O=[N+]([O-])c1cc2c(cc1/C=N/Nc1nc(N3CCCC3)nc(N3CCCC3)n1)OCO2	0.3	15.6	0.2	21.2	98.6	-1.2	.
COc1ccccc1N(CC(=O)NCCSc1ccccc1)S(=O)(=O)c1ccccc1	0.6	7.3	0.0	19.1	103.9	2.5	.
NS(=O)(=O)c1ccc(CNC(=O)c2cc(S(=O)(=O)N3CCOCC3)c(Cl)cc2Cl)cc1	-0.3	1.9	-0.3	-4.4	.	.	.
COC(=O)c1cc(CNC(=O)C2CC(=O)N(c3ccc4c(c3)OCCO4)C2)ccc1OC (stereo not given)	0.1	-2.3	-0.1	-12.8	87.9	-7.3	.
COC(=O)c1[nH]c2cc(C)ccc2c1NC(=O)CN1CCN(c2ccccc2OC)CC1	-0.9	-10.3	0.6	7.3	107.3	492.4*	0.4[21 µM]
O=C(NCCCN1CCN(c2ccccc2F)CC1)Nc1ccccc1[N+](=O)[O-]	0.7	-0.1	0.0	-5.9	119.5	446.5*	-0.1
O=C(COC(=O)C12CC3CC(CC(O)(C3)C1)C2)Nc1ccc(Cl)cc1F	-0.6	-4.6	-0.4	-5.3	109.7	13.5	.
CCN(CC)S(=O)(=O)c1ccc(OC)c(NC(=O)CCS(=O)(=O)Cc2ccccc2)c1	-0.4	-6.4	0.4	1.3	92.3	-4.2	.
O=C(/C=C\c1ccccc1[N+](=O)[O-])Nc1ccccc1	1.0	12.0	-0.3	16.4	105.5	20.7	.
COc1cccc(CNCC(=O)NC(=O)NC2CCCC2)c1	0.7	20.8	0.1	-2.2	99.6	-11.0	.
O=C(NNC(=O)C12CC3CC(CC(C3)C1)C2)c1ccccn1	-2.6	48.6	-0.2	-4.5	101.2	998.3*	0.0
CC(=O)CC(c1ccccc1)S(=O)(=O)c1ccc([N+](=O)[O-])cc1 (stereo not given)	-0.3	-1.0	0.0	-0.9	100.4	-7.1	.
COc1ccc(N2CCN(C(=O)c3ccncc3)CC2)cc1	-1.2	6.7	-0.1	-8.6	96.7	4.7	.
CCN(C(=O)COC(=O)c1cccnc1SC)c1c(N)n(Cc2ccccc2)c(=O)[nH]c1=O	0.0	2.0	0.2	-4.9	90.2	-5.5	.

Screening data from PubChem BioAssay.
